The source made the active and inactive calls. The call rests on the fitted dose curve; in most records, active means well fitted curve in the direction sought with a large enough effect in the repeat runs; inconclusive means weak or mixed curves; inactive means flat fitted curve, though single readings scatter.
experiment: qHTS assay to test for compound auto fluorescence at 590 nm (red) in HEK293 cells (AID 720679); details: red autofluorescence 540/590 nm; series mostly up to 91.3 µM
Source text: National Center for Advancing Translational Sciences [NCATS]
NIH Chemical Genomics Center [NCGC]
U.S. Environmental Protection Agency [EPA]
National Institutes of Environmental Health Sciences [NIEHS]
National Toxicology Program [NTP]
U.S. Food and Drug Administration [FDA]
Compound auto fluorescence often interferes with screening of the compound library against various biological targets and signaling pathways. Some of these compounds may have fluorophoric properties. Such properties may interfere with the assay outputs resulting in false positives and/or negatives. To decrease such complications and ensure the compound activities are relevant in terms of biological response, the Tox21 10K compound library was screened for auto fluorescence.
From the fluorophores used as reporter signals in our screening assays, the auto fluorescence equivalencies of compounds against three fluorophores have been evaluated: Triamterene, Fluorescein and Rose Bengal sodium for blue, green and red fluorescence, respectively. The fluorescence intensities were measured using Excitation/Emission wavelengths at 405/460nm, 485/535nm and 540/590nm for blue, green and red labels, respectively. This assay includes the red fluorescence data.
Tox21 Assay Protocol Summary:
2,000 HEK293 cells in 5 uL of culture medium containing 10% dialyzed FBS per well were dispensed into black wall/clear bottom 1536-well plates using a Multidrop Combi Dispenser (Thermo Scientific). The assay plates were incubated for 4-5 hr at 37C to allow cell attachment to the well bottom, followed by the transfer of 23 nL compound or DMSO vehicle by a pintool work station (Kalypsys, San Diego, CA). After the assay plates were incubated overnight at 37C and 5% CO2, fluorescence intensities in the assay plates were measured by an Envision (PerkinElmer, Shelton, CT) plate reader using three labels for measuring blue, green and red fluorescence at […] 460, 535 and 590nm respectively.
On the % scale 0 is the no-effect control and ±100 the full control effect.

SMILES | outcome | fluorescence, % of fluorescent control
N#Cc1c2ccccc2cc2ccccc12 | inactive | 
Oc1cc(Cl)cc(Cl)c1 | inactive | 
Cc1cc2c3c(c1)C(c1ccccc1)=N[C@@H](NC(=O)c1ccncc1)C(=O)N3CC2 | inactive | 
CCC(C)Br (stereo not given) | inactive | 
CCC1COC(Cn2cncn2)(c2ccc(Cl)cc2Cl)O1 (stereo not given) | inactive | 
c1csc(-c2ccc(-c3cccs3)s2)c1 | inactive | 
Nc1nc(N)nc(Cl)n1 | inactive | 
O=S1OCC2C(CO1)C1(Cl)C(Cl)=C(Cl)C2(Cl)C1(Cl)Cl (stereo not given) | inactive | 
COc1ccc2c(c1OC)C(=O)O[C@@H]2[C@H]1c2cc3c(cc2CCN1C)OCO3 | inactive | 
CNC(=O)CSP(=O)(OC)OC | inactive | 
CC(C)NCC(O)c1ccccc1Cl (stereo not given) | inactive | 
CC(=O)[O-].CC(=O)[O-].[Co+2] | inactive | 
Cc1c([N+](=O)[O-])cc2c(c1[N+](=O)[O-])C(C)(C)CC2(C)C | inactive | 
Nc1cc(Cl)ccc1Cl | inactive | 
COC(=O)c1cc(Oc2ccc(Cl)cc2Cl)ccc1[N+](=O)[O-] | inactive | 
CC(C)Br | inactive | 
CC(C)N(C(=O)SC/C(Cl)=C/Cl)C(C)C | inactive | 
Clc1c(Cl)c(Cl)c(Cl)c(Cl)c1Cl |  | -0.0042% [at 3.72 µM] (inactive)
Brc1ccc(Oc2ccc(Br)cc2Br)c(Br)c1 | inactive | 
N#Cc1ccc(N(CC(N)=O)CC(F)(F)F)cc1C(F)(F)F | inactive | 

SMILES | outcome | fluorescence, % of fluorescent control
O=NN(CCO)CCO | inactive | 
CCn1cc[n+](C)c1 (tested in a mixture with another compound) | inactive | 
C=CC(=O)[O][Sn]([CH2]CCC)([CH2]CCC)[CH2]CCC | inactive | 
O=C(Nc1ccc(F)cc1F)c1cccnc1Oc1cccc(C(F)(F)F)c1 | inactive | 
CN(C)c1ccc(N)cc1 | inactive | 
CN1CCc2cc3c(cc2C1O)OCO3 (stereo not given) | inactive | 
C=C(C)C(=O)[O][Sn]([CH2]CCC)([CH2]CCC)[CH2]CCC | inactive | 
COc1ccc2c3c1O[C@H]1[C@H](O)CC[C@H]4[C@@H](C2)N(C)CC[C@@]341 | inactive | 
c1cc[n+]2c(c1)-c1cccc[n+]1CC2 | inactive | 
BrCC(Br)(Br)Br | inactive | 
C#CCO | inactive | 
Cc1c([N+](=O)[O-])c(C)c([N+](=O)[O-])c(C(C)(C)C)c1[N+](=O)[O-] | inactive | 
Oc1cc(Cl)c(Cl)c(Cl)c1Cl | inactive | 
[C-]1=CC=CC1.[Cl][Zr+2][Cl].c1cc[cH-]c1 | inactive | 
COC(=O)N(OC)c1ccccc1COc1ccn(-c2ccc(Cl)cc2)n1 | inactive | 
CCOP(=O)(OCC)Oc1cc(C)nc(C(C)C)n1 | inactive | 
COC(=O)c1ccccc1S(=O)(=O)NC(=O)Nc1nc(C)nc(OC)n1 | inactive | 
CC(O)C(=O)[O][Hg][c]1ccccc1 (stereo not given) | inactive | 
CCN(CC)C(=S)S | inactive | 
ClC(Cl)C(Cl)(Cl)Cl | inactive | 

Source: PubChem BioAssay (Tox21)
